Screens: PubChem BioAssay, National Center for Advancing Translational Sciences (NCATS)
Pf growth 48h – inhibits P. falciparum growth in the first generation, 48 h | P. falciparum luciferase growth in erythrocytes, 48 h | Potency, µM (highest dose often 28.7 µM), for the others: top-dose activity change, negative = inhibition, most hits filed as inhibitors | 310,000 compounds, 5.9% hits | AID 504832; note: potency is the fitted concentration of half-maximal effect; % is set by controls: 0 for no effect and ±100 for the full control effect
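Erythrocytes infected with P. falciparum carrying an integrated firefly luciferase reporter (2% hematocrit, 0.1% parasitemia final) were exposed to compounds in RPMI 1640 with 0.5% Albumax at 37 C, 5% CO2. Growth inhibition was scored as reduced luminescence.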
AMA1-RON2 inh – inhibitors of Plasmodium falciparum AMA1-RON2 interaction; AlphaScreen AMA1-biotinylated RON2 peptide binding; Potency, µM (top dose mostly 58.2 µM), for inactives: at the highest dose activity change, negative = inhibition, actives largely listed as inhibitors; 360,000 compounds, 0.2% hits;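 note: potency is the fitted concentration of half-maximal effect; 0% = vehicle wells and -100% = peptide control; nearly all actives have a fitted effect of over 45% in size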
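AMA1 (3D7) with his tag at 25 nM final met compounds first, then biotinylated RON2 peptide at 25 nM; detection used donor plus acceptor beads, 10 µg/mL apiece, read by AlphaScreen after 30 min at room temperature.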
Cycloheximide cs – counter-screen for Shiga toxin inhibitors: cycloheximide protein synthesis inhibition; cell reporter, cycloheximide protein synthesis inhibition counterscreen; 300,000 compounds, 12% hits; max response, %; in the data active = max response mostly above about 13%, no sharp cut-off; inactive = mostly below about 14%; note: read at 38.3 µM for the half of the compounds with a filed dose; 0% is about no effect
Shiga inhibitor – inhibitors of Shiga toxin in Vero cells. 290,000 compounds, 9.2% hits. inhibition, % at 38.7 µM. Vero cells, Shiga toxin protein synthesis inhibition reporter; in the data active = inhibition mostly above about 28%, no sharp cut-off; inactive = mostly below about 43%; note: 0% is about no effect
HCV inhibitor – blocks hepatitis C virus; 340,000 compounds, 3.4% hits; Huh7.5.1 HCVcc-Cre infection, luciferase reporter, 44 h; Potency, µM (titrated, usually from 41.8 µM), inactives show at the highest dose activity change, negative = inhibition, usual class: inhibitors; AID 651820; note: potency is the fitted concentration of half-maximal effect; % is set by controls: 0 for no effect and ±100 for the full control effect
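After 44 h co-culture of compound, cells and HCVcc-Cre (~0.5 moi), substrate is added for 15 min at room temperature and luciferase measured over 15 sec. Cells were seeded at 1,000/well and pre-cultured 4 h.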
Pf growth 96h – P. falciparum growth inhibition at 96 hours; P. falciparum luciferase reporter growth, 96 h; Potency, µM (titrated, usually from 28.7 µM), for inactives: at the top dose activity change, negative = inhibition, most hits filed as inhibitors; 320,000 compounds, 6.9% hits; note: potency is the fitted concentration of half-maximal effect; % is set by controls: 0 for no effect and ±100 for the full control effect
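Readout is luminescence from an integrated firefly luciferase in P. falciparum. Red cells, 2% hematocrit and 0.05% parasitemia final, were cultured with compound through two parasite generations (96 hours) at 37 C, 5% CO2.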
* marks the source's active call; other numbers are inactive results; ? = inconclusive; . = not tested or not shown; [ ] = dose if it differs, or a comment. Rows were chosen to be rich in hits. Some 21% of all compounds tested hit in one or more screens of this group. Unless noted, calls come from the whole dose curve; as a rule, active = well fitted curve in the direction sought with a large enough effect; inconclusive = small, poorly fitted or top-dose-only effect, or another doubt; inactive = no such curve, though single readings can be large; an effect the other way counts as inactive or inconclusive.

SMILES	Pf growth 48h	AMA1-RON2 inh	Cycloheximide cs	Shiga inhibitor	HCV inhibitor	Pf growth 96h
Cc1ccc(NC(=O)c2cc(-c3ccc(C)c(C)c3O)n[nH]2)cc1C	?	60.5%	0.3	5.8	?	?
CCC(C)NC(=O)c1ccc2nc(-c3ccc(OC)c(OC)c3)c(-c3ccc(OC)c(OC)c3)nc2c1 (stereo not drawn)	2.94µM*	0.0%	8.3	-10.8	-3.5%	13.1µM*
COc1cc(OC)c(C2C=CC(=O)CC2)c(OC)c1 (stereo not drawn)	.	0.1%	.	.	.	.
O=C(CCN1CCN(Cc2ccccc2)CC1)NNC(=O)Nc1cccc(Cl)c1	?	72.1%	7.2	-6.4	-9.7%	156.0%
CC(=O)n1c(Cl)c(NC(=O)CCl)c2ccccc21	.	-1.3%	-1.4	-13.2	14.1µM*	2.08µM*
O=C(CSc1nnc(-c2c[nH]c3ccccc23)o1)N(Cc1ccccc1)c1ccc(F)cc1	7.38µM*	-8.9%	6.5	22.9	?	?
C=CCNC(=S)N/N=C/c1cn(C)c2ccccc12	8.28µM*	30.5%	21.1*	23.7	35.5µM*	?
CCCc1cc(=O)oc2cc(C)cc(OC(C)C(=O)NCC(O)c3ccccc3)c12 (stereo not drawn)	0.465µM*	2.7%	1.3	-3.3	-28.0%	?
CCOC(=O)c1ccccc1NC(=O)c1c(F)c(F)c(F)c(F)c1F	-5.3%	9.3%	-3.3	-9.5	10µM*	9.6%
Nc1nc(SCC(=O)Nc2ncc(Cl)cc2Cl)n[nH]1	10.2%	-19.6%	.	.	1.3%	8.2%
Cc1ccc(S(=O)(=O)N2CCN(Cc3cc4c(cc3Br)OCCO4)CC2)cc1	?	-9.8%	.	.	?	?
C=CCN1C(=O)S/C(=C/c2ccsc2)C1=O	47.3%	4.1%	36.9*	62.4*	7.6%	36.1%
Cc1nc(-c2ccc([N+](=O)[O-])cc2)sc1C(=O)O	95.5%	-14.9%	20.1*	36.4	12.2%	-7.2%
CN1CCN(C(=O)OC2CC3CC2[C@H]2CCCCN2C3=O)CC1 (stereo partly drawn)	.	-2.8%	.	.	.	.
COC(=O)c1ccc(OCC2NCCc3cc(OC)c(OC)cc32)cc1 (stereo not drawn)	4.7%	-5.6%	-0.9	-12.3	0.2%	18.5%
CCCCN1C(=O)/C(=C/C=C2/CC(C)(C)CN2C)SC1=S	12.0%	?	30.5*	31.6	7.0%	?
CCN(CC)S(=O)(=O)c1ccc(C(=O)NCc2n[nH]c(=S)n2-c2ccc(Cl)c(Cl)c2)cc1	2.8%	82.2%	-8.9	20.3	0.7%	?
CN(C)c1ccc(CC(=O)N2CCCCC2c2cc(C(=O)Nc3ccccc3)no2)cc1 (stereo not drawn)	.	-11.2%	.	.	.	.
CC(=NCCO)c1c(O)n(C2CCCCC2)c(=O)[nH]c1=O	-2.2%	19.2%	22.1	36.0	20.2%	-1.8%[5.75 µM]
O=C(Nc1ccc(S(=O)(=O)N2CCOCC2)cc1)c1ccc(S(=O)(=O)N2CCOCC2)cc1	-3.7%	-10.8%	16.4	5.0	8.6%	11.7µM*
Cc1nc(-c2ccc(C(=O)N3CCOCC3)cc2)cs1	44.8%	10.0%	31.7*	47.8	16.7%	13.8%
Cc1nc2ccccn2c1/C(O)=C1\C(=O)C(=O)N(CCN2CCOCC2)C1c1cccnc1 (stereo not drawn)	46.6%	13.2%	-1.7	-15.4	1µM*	41.7%
Cc1nc(NC(N)=S)sc1C(=O)Nc1ccccc1	44.5%	62.5%	1.0	-1.7	11.7%	?
CCCCNS(=O)(=O)c1ccc(Br)cc1N1CCC[C@H]1CO	.	1.3%	.	.	-33.8%	.
Cc1nccc(-c2sc(-c3cccs3)nc2C)n1	64.4%	42.5%	35.9*	57.9*	-21.8%	60.5%
O=C(NCc1ccco1)c1cc(-c2cccs2)on1	337.1%	-9.4%	55.4*	121.2*	2.9%	-25.8%
Cn1cc(CN2CCC(C(=O)NC(c3ccc(-c4ccccc4)cc3)c3cnccn3)CC2)c2ccccc21 (stereo not drawn)	.	-23.1%	.	.	.	.
O=C(NCc1ccc(F)cc1)c1cnn2ccccc12	.	10.8%	29.7*	67.6	?	296.8%
